# A number with no mark means an inactive call. Inconclusive results are not listed. A call without a number means that no potency is given here. Calls of active or inactive are those of the source. Calls follow the shape of the dose curve; as a rule, active = well fitted curve in the direction sought with a large enough effect in the repeat runs; inconclusive = weak or mixed curves; inactive = no such curve, though single readings can be large; an effect the other way counts as inactive or inconclusive.
# Legend:
# [1] = Caspase-3/7 induction in HepG2 cells by small molecules, qHTS assay (AID 1346978); also: nearly all actives have a fitted effect of over 15% in size
# Summary of the method: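 Wild-type HepG2 cells, 2,000/well, settled 5 hr at 37 C and 5% CO2, then compound-treated for 17 hr; caspase-3/7 activity read by luminescent Caspase-Glo 3/7 after 30 min at room temperature.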
# [2] = Caspase-3/7 induction in CHO-K1 cells by small molecules, qHTS assay (AID 1346980); also: nearly all actives have a fitted effect of over 15% in size
# Summary of the method: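 Wild-type CHO-K1 cells exposed to compounds for 17hr at 37 C, 5% CO2. Caspase-3/7 activity then measured by Caspase-Glo 3/7 luminescence after 30min at room temperature.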
# [3] = Caspase-3/7 induction in HepG2 cells by small molecules, qHTS cell viability counter screen (AID 1346981); also: nearly all actives have a fitted effect of over 30% in size; also: potency is read from the fitted curve at half-maximal effect; as to activity change, negative = cytotoxicity: series mostly up to about 92 µM
# Summary of the method: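 Wild-type HepG2 cells, 2,000/well, settled 5 hr at 37 C, 5% CO2 before compound addition. Viability read by CellTiter-Fluor fluorescence, reagent added after 16 hr compound exposure, then 1 hr at 37C, in the same wells as the caspase read.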
# [4] = target: Nuclear receptor subfamily 1 group I member 2 (Homo sapiens) (UniProt O75469); assay: Human pregnane X receptor (PXR) small molecule agonists, qHTS assay (AID 1346982); also: nearly all actives have a fitted effect of over 35% in size; also: potency is read from the fitted curve at half-maximal effect
# Summary of the method: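 PXR-Luc HepG2 reporter cells (CYP3A4-driven luciferase) in 5% charcoal-stripped FBS medium, plated 5 h before compound addition, then treated 24 h at 37C. Luciferase read by ONE-Glo luminescence after 30 min at room temperature.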
# [5] = target: Cytochrome P450 2D6 (Homo sapiens) (UniProt P10635); assay: Cytochrome P450 Family 2 Subfamily D Member 6 (CYP2D6) small molecule antagonists: luciferase reporter qHTS assay (AID 1671196); also: nearly all actives have a fitted effect of over 50% in size; also: potency is read from the fitted curve at half-maximal effect; as to activity change, negative = inhibition: series mostly up to about 120 µM
# Summary of the method: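 Cell-free P450-Glo system: CYP2D6 with proluciferin substrate was pre-incubated with compound for 10 min, then reacted with NADPH regeneration for 1 h at room temperature. Luciferin product was detected after 20 min, and data were reported as relative luminescence units.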
# [6] = target: Nuclear receptor subfamily 1 group I member 2 (Rattus norvegicus) (UniProt Q9R1A7); assay: Rat pregnane X receptor (rPXR) activation by small molecules, qHTS assay (AID 1346983); conditions: rPXR luciferase reporter cells, One-Glo luminescence, 24 h; max activation: active compounds read high; also: nearly all actives have a fitted effect of over 20% in size; also: potency is read from the fitted curve at half-maximal effect
# Summary of the method: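 Cell-based rPXR activation assay: rPXR cells, 2,000 per well, rested 5hr at 37 C, then exposed to compounds in DMSO for 24 hr at 37 C. Luciferase activity read by One-Glo luminescence after 30 min at room temperature.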
# [7] = target: Nuclear receptor subfamily 1 group I member 2 (Homo sapiens) (UniProt O75469); assay: CYP3A4 induction through human pregnane X receptor (PXR) by small molecules, qHTS assay (AID 1346984); also: nearly all actives have a fitted effect of over 40% in size; also: potency is read from the fitted curve at half-maximal effect
# Summary of the method: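 DPX-2 HepG2 cells carrying a PXR response element and CYP3A4-promoter luciferase construct, treated with compounds 24 hr at 37C. Then P450-Glo CYP3A4 Luciferin-IPA substrate (3uM final) for 3 hr at 37C, One-Glo added, luminescence read.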
# [8] = target: Cytochrome P450 2C19 (Homo sapiens) (UniProt P33261); assay: Cytochrome P450 Family 2 Subfamily C Member 19 (CYP2C19) small molecule antagonists: luciferase reporter qHTS assay (AID 1671197); also: nearly all actives have a fitted effect of over 65% in size; also: potency is read from the fitted curve at half-maximal effect; as to activity change, negative = inhibition: series mostly up to about 120 µM
# Summary of the method: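 Quantitative high-throughput screen of the Tox21 library using CYP2C19 with proluciferin substrate. Reaction: NADPH regeneration, 37C, 1 h, after 10 min compound preincubation at room temperature. Readout: luminescence.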
# [9] = target: Nuclear receptor subfamily 1 group I member 2 (Homo sapiens) (UniProt O75469); assay: Human pregnane X receptor (PXR) activation by small molecules, qHTS assay (AID 1346985); also: nearly all actives have a fitted effect of over 40% in size; also: potency is read from the fitted curve at half-maximal effect
# Summary of the method: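 DPX-2 cells (HepG2 co-transfected with a PXR response element and a CYP3A4-promoter luciferase construct) were seeded at 2,000 per well, rested 5 hr at 37C, then exposed to DMSO-dissolved compounds for 24 hr. Activation was read as luciferase luminescence.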
# [10] = Caspase-3/7 induction in CHO-K1 cells by small molecules, qHTS cell viability counter screen (AID 1346979); also: nearly all actives have a fitted effect of over 35% in size
# Summary of the method: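 Seeding: 1,500 CHO-K1 cells/well. Rest: 5hr, 37C. Treatment: compounds in DMSO, 16hr. Read: CellTiter-Fluor, 1hr, fluorescence.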
# Chain of Cytochrome P450 2D6 (Homo sapiens) (P10635 whole entry, looked up): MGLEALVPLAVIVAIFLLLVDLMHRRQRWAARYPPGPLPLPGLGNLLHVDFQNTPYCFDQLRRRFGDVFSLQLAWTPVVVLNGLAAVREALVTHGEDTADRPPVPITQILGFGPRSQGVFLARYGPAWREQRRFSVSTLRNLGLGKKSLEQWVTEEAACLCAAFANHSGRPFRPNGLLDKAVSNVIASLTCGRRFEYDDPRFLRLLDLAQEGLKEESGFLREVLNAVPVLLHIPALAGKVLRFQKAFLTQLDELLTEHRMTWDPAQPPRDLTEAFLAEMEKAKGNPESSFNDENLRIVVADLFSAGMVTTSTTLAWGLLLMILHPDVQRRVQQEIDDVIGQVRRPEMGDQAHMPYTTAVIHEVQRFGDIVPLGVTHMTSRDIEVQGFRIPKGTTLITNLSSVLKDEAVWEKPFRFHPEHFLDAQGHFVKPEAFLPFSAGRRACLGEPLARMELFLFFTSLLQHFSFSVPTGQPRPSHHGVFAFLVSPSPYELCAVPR
# Chain of Nuclear receptor subfamily 1 group I member 2 (Homo sapiens) (O75469 whole entry, looked up): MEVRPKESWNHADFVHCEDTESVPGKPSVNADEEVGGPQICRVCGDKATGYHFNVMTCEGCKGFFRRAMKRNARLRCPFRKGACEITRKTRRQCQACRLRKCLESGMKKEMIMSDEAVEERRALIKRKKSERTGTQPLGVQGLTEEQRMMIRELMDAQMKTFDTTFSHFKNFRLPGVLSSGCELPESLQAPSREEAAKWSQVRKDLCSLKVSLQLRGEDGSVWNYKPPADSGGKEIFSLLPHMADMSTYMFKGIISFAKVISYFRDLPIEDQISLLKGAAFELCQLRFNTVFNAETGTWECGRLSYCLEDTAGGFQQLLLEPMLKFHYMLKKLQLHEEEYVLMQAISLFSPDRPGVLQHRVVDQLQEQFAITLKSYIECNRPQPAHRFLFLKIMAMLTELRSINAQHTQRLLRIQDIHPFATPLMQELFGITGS
# Chain of Cytochrome P450 2C19 (Homo sapiens) (P33261 whole entry, looked up): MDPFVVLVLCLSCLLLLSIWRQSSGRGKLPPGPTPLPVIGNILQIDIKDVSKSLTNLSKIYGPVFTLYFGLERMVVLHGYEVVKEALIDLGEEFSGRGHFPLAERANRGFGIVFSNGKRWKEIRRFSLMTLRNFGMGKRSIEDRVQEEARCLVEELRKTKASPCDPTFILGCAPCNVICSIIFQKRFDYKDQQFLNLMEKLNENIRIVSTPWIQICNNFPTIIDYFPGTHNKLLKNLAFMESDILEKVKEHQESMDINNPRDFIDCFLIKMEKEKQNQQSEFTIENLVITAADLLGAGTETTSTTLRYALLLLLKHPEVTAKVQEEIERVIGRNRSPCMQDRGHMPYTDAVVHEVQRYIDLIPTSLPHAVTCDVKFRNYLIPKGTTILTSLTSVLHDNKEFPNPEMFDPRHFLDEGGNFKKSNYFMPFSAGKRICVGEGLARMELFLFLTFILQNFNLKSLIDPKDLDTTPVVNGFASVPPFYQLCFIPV
# Chain of Nuclear receptor subfamily 1 group I member 2 (Rattus norvegicus) (Q9R1A7 whole entry, looked up): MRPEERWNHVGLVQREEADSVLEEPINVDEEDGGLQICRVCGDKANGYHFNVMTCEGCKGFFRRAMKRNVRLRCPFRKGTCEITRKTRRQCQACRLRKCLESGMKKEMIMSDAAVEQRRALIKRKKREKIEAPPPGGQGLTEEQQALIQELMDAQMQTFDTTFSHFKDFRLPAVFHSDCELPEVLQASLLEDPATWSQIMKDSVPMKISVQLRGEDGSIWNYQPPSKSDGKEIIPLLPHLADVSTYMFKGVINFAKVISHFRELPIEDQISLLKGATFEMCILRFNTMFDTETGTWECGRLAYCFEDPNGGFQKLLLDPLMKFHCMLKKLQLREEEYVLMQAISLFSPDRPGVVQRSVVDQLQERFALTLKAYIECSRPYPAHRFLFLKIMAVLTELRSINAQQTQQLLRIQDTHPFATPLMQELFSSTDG
compound,measurement,setting,value
O=C(OCCCCCCOC(=O)c1ccccc1)c1ccccc1,Potency,[1],inactive
same,Potency,[2],inactive
same,Potency,[3],inactive
same,Potency,[4],inactive
same,Potency,[5],inactive
CC(C)C[C@H]1C(=O)N2CCC[C@H]2[C@]2(O)O[C@](NC(=O)[C@@H]3C=C4c5cccc6[nH]c(Br)c(c56)C[C@H]4N(C)C3)(C(C)C)C(=O)N12,Potency,[1],inactive
same,Potency,[2],inactive
same,Potency,[3],16.4 µM (active)
same,max activation,[6],0.513%
same,Potency,[7],inactive
same,Potency,[5],inactive
same,Potency,[8],21.4 µM (active)
O=C1[C@H]2CCCC[C@H]2C(=O)N1CCCCN1CCN(c2nsc3ccccc23)CC1,Potency,[1],inactive
same,Potency,[2],inactive
same,Potency,[3],inactive
same,Potency,[4],5.31 µM (active)
same,max activation,[6],2.09%
same,Potency,[9],12.6 µM (active)
same,Potency,[8],inactive
CCCCC(CC)COC(=O)CCCCCCCCC(=O)OCC(CC)CCCC (stereo unspecified),Potency,[1],inactive
same,Potency,[2],inactive
same,Potency,[3],inactive
same,Potency,[4],inactive
same,Potency,[5],inactive
same,Potency,[8],inactive
Cc1cc(C(=O)O)ccc1[N+](=O)[O-],Potency,[1],inactive
same,Potency,[2],inactive
same,Potency,[3],inactive
same,Potency,[4],inactive
same,Potency,[5],56.5 µM (active)
CCOC(=O)COC(=O)c1cc(Oc2ccc(C(F)(F)F)cc2Cl)ccc1[N+](=O)[O-],Potency,[1],inactive
same,Potency,[2],inactive
same,Potency,[3],inactive
same,Potency,[4],30.6 µM (active)
same,Potency,[5],15.9 µM (active)
O=C(c1ccc(F)cc1)C1CCN(CCn2c(=S)[nH]c3ccccc3c2=O)CC1,Potency,[1],inactive
same,Potency,[2],inactive
same,Potency,[3],inactive
same,Potency,[4],10.6 µM (active)
same,max activation,[6],1.09%
same,Potency,[5],4.36 µM (active)
O=C(Nc1ccc(S(=O)(=O)N2CCOCC2)cc1)c1cc(Cl)ccc1NS(=O)(=O)c1ccc(Cl)s1,Potency,[1],inactive
same,Potency,[2],inactive
same,Potency,[3],inactive
same,Potency,[4],9.44 µM (active)
same,Potency,[5],inactive
COc1cccc(N(C)C(=S)Oc2ccc3c(c2)CCCC3)n1,Potency,[1],inactive
same,Potency,[2],inactive
same,Potency,[3],inactive
same,Potency,[4],8.41 µM (active)
same,Potency,[9],1.26 µM (active)
same,Potency,[5],inactive
same,Potency,[8],2.75 µM (active)
O=S(c1cc(Cl)cc(Cl)c1O)c1cc(Cl)cc(Cl)c1O,Potency,[1],inactive
same,Potency,[2],inactive
same,Potency,[3],inactive
same,Potency,[4],inactive
same,max activation,[6],-2.94%
same,Potency,[7],inactive
same,Potency,[5],inactive
CC1OC(=O)C(C)OC1=O (stereo unspecified),Potency,[1],inactive
same,Potency,[2],inactive
same,Potency,[3],inactive
same,Potency,[4],inactive
same,Potency,[5],inactive
same,Potency,[8],inactive
CCC(=O)O[C@]1(C(=O)CCl)[C@@H](C)C[C@H]2[C@@H]3CCC4=CC(=O)C=C[C@]4(C)[C@@]3(F)[C@@H](O)C[C@@]21C,Potency,[1],inactive
same,Potency,[2],inactive
same,Potency,[3],inactive
same,Potency,[6],2.24 µM (active)
same,Potency,[5],15.5 µM (active)
O=C(Cl)c1cc(C(=O)Cl)cc(C(=O)Cl)c1,Potency,[1],inactive
same,Potency,[2],inactive
same,Potency,[3],inactive
same,Potency,[4],54.5 µM (active)
same,Potency,[8],inactive
CN(C)CCN(Cc1ccc(Cl)cc1)c1ccccn1,Potency,[1],inactive
same,Potency,[2],inactive
same,Potency,[3],inactive
same,Potency,[5],0.275 µM (active)
Clc1ccc(Cn2c(CN3CCCC3)nc3ccccc32)cc1,Potency,[1],inactive
same,Potency,[2],inactive
same,Potency,[3],inactive
same,Potency,[5],1.74 µM (active)
same,Potency,[8],0.776 µM (active)
CC(C)=CCC/C(C)=C/CC/C(C)=C/CO,Potency,[1],inactive
same,Potency,[2],inactive
same,Potency,[3],inactive
same,Potency,[4],43.3 µM (active)
same,Potency,[5],39.9 µM (active)
same,Potency,[8],4.48 µM (active)
C[C@H]1C[C@H]2[C@@H]3CCC4=CC(=O)C=C[C@]4(C)[C@@]3(Cl)[C@@H](O)C[C@]2(C)[C@@]1(O)C(=O)CO,Potency,[1],inactive
same,Potency,[2],inactive
same,Potency,[3],inactive
same,Potency,[6],5.62 µM (active)
same,Potency,[7],15.8 µM (active)
same,Potency,[9],11.2 µM (active)
same,Potency,[5],30.9 µM (active)
CCCCCCCCCCCCCCOS(=O)(=O)O,Potency,[1],inactive
same,Potency,[2],inactive
same,Potency,[3],inactive
same,Potency,[4],inactive
same,Potency,[5],inactive
same,Potency,[8],inactive
Cc1cccc(C)c1NC(=O)CN(CC(=O)O)CC(=O)O,Potency,[1],inactive
same,Potency,[2],inactive
same,Potency,[3],inactive
same,Potency,[4],inactive
same,max activation,[6],-0.0723%
same,Potency,[7],inactive
same,Potency,[9],inactive
same,Potency,[5],inactive
same,Potency,[8],inactive
O[C@@H](COc1cccc2ncccc12)CN1CCN(C2c3ccccc3[C@@H]3[C@H](c4ccccc42)C3(F)F)CC1 (stereo partly specified),Potency,[1],inactive
same,Potency,[2],inactive
same,Potency,[3],21.1 µM (active)
same,Potency,[4],1.19 µM (active)
same,Potency,[5],11 µM (active)
same,Potency,[8],21.9 µM (active)
CCC(C)(C)CC,Potency,[1],inactive
same,Potency,[2],inactive
same,Potency,[3],inactive
same,Potency,[4],inactive
same,Potency,[5],inactive
same,Potency,[8],inactive
CCOC(=O)Cc1cccc2ccccc12,Potency,[1],inactive
same,Potency,[2],inactive
same,Potency,[3],inactive
same,Potency,[4],inactive
same,Potency,[5],inactive
same,Potency,[8],20 µM (active)
Brc1c2ccccc2c(Br)c2ccccc12,caspase activation,[1],0.0205% [at 8.39 µM]
same,caspase-3/7 activation,[2],-0.773% [at 8.39 µM]
same,"activity change, negative = cytotoxicity",[3],5.61% [at 8.39 µM]
same,activation,[4],1.22% [at 8.39 µM]
same,"activity change, negative = inhibition",[5],0.168% [at 10.5 µM]
same,"activity change, negative = inhibition",[8],-7.43% [at 10.5 µM]
CCOC(=O)c1cccnc1,Potency,[1],inactive
same,Potency,[2],inactive
same,Potency,[3],inactive
same,Potency,[4],inactive
same,max activation,[6],-3.51%
same,Potency,[7],inactive
same,Potency,[9],inactive
same,Potency,[5],inactive
same,Potency,[8],inactive
CC(C)OC(=O)C(C)N(C(=O)c1ccccc1)c1ccc(F)c(Cl)c1 (stereo unspecified),Potency,[1],inactive
same,Potency,[2],inactive
same,Potency,[4],2.73 µM (active)
same,Potency,[5],inactive
same,Potency,[8],3.56 µM (active)
C=CCOC(=O)CCC1CCCCC1,Potency,[10],inactive
same,Potency,[2],inactive
same,Potency,[3],inactive
same,Potency,[4],inactive
same,Potency,[5],inactive

# — PubChem BioAssay (Tox21)
